Several values for one entry are separate records, joined by “and”; a condition that tells them apart may be missing. Equal entries are not always repeated.
Key:
[1] = tested on: Human papillomavirus type 1a protein E7 (residues 44-93); assay: small molecules binding HPV E7 44-93 – biochemical, small-molecule microarray, residues 44-93, 635 nm fluorescence, primary screen (AID 1108); conditions: fluorescence 635 nm, higher = more signal;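 also: E7 fragment applied at 1 µg/mL in TBST for 1 h at 4 C; score combines spot fluorescence with its signal to noise ratio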
[2] = hepatitis C replication reporter changes, two-sided – Huh7 cells, luciferase reporter, HCV replication inhibitor project, primary screen (AID 1109); conditions: Huh7 HCV replicon luciferase reporter, 48 h; higher = more signal;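 also: huh7 hepatoma cells harbouring a luciferase neomycin HCV replicon reporter; luciferase luminescence as measure of HCV replicon replication; test concentration not given here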
[3] = molecular target: Left-right determination factor 2 (Homo sapiens) (UniProt O00292); assay: small molecules binding LEFTY2 protein – biochemical, small-molecule microarray, 635 nm fluorescence scan, primary screen (AID 1110); conditions: higher = more signal
Chain of Left-right determination factor 2 (Homo sapiens) (O00292 whole entry, looked up): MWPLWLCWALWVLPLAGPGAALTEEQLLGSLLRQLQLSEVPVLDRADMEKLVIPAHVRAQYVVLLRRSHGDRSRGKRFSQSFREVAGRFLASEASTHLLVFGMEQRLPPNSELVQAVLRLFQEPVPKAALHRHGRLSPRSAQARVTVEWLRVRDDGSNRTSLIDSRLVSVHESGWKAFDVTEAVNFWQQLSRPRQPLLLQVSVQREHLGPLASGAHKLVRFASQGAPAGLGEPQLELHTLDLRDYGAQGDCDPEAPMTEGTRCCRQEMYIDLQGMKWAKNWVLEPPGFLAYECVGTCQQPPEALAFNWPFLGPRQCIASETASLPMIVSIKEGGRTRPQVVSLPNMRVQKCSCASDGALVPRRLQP

[4] = molecular target: Calmodulin-1 (Homo sapiens) (UniProt P0DP23); assay: small molecules binding calmodulin-1 with EGTA – biochemical, small-molecule microarray, Cy5-labelled CALM1, profiling panel (AID 1111); conditions: Cy5-CALM1 binding fluorescence, higher = more signal;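 also: labelled calmodulin applied in Tris saline Tween buffer holding calcium plus EGTA and DTT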
[5] = molecular target: Calmodulin-1 (Homo sapiens) (UniProt P0DP23); assay: small molecules binding Ca-loaded calmodulin-1 – biochemical, small-molecule microarray, Cy5-labelled CALM1, plus calcium, artefact control for SMM control-protein annotation, profiling panel (AID 1112); conditions: Cy5-CALM1 binding fluorescence, higher = more signal;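 also: score merges spot fluorescence with signal to noise from triplicate slides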
[6] = probe aWnt5a binding to arrayed compounds – biochemical, biotinylated probe, 635/667 nm fluorescence, primary screen (AID 1113); conditions: small-molecule microarray, higher = more signal;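 also: score merges 667 nm fluorescence intensity with signal-to-noise per printed feature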
[7] = probe aShh binding to arrayed compounds – biochemical, biotinylated probe, 635/667 nm fluorescence, primary screen (AID 1114); conditions: small-molecule microarray, higher = more signal;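 also: probe is biotin-labelled aShh protein from a stem cell growth factor screen; measures binding of labelled protein to compounds printed on the slide; score merges feature fluorescence at 667 nm with signal-to-noise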
[8] = probe aNog binding to arrayed compounds – biochemical, biotinylated probe, 635/667 nm fluorescence, primary screen (AID 1115); conditions: small-molecule microarray, higher = more signal;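 also: probe is biotinylated aNog protein used at 0.15 µg/mL for 1 h at 4 C; z-score combines 667 nm fluorescence of each spot with its signal to noise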
[9] = molecular target: Torsin-1A-interacting protein 1 (Homo sapiens) (UniProt Q5JTV8); assay: compound microarray binding of lysate hLAP1 – cell lysate, small-molecule microarray, COS7 lysate, 635/667 nm fluorescence, primary screen (AID 1116); conditions: 635 nm fluorescence, higher = more signal
Chain of Torsin-1A-interacting protein 1 (Homo sapiens) (Q5JTV8 whole entry, looked up): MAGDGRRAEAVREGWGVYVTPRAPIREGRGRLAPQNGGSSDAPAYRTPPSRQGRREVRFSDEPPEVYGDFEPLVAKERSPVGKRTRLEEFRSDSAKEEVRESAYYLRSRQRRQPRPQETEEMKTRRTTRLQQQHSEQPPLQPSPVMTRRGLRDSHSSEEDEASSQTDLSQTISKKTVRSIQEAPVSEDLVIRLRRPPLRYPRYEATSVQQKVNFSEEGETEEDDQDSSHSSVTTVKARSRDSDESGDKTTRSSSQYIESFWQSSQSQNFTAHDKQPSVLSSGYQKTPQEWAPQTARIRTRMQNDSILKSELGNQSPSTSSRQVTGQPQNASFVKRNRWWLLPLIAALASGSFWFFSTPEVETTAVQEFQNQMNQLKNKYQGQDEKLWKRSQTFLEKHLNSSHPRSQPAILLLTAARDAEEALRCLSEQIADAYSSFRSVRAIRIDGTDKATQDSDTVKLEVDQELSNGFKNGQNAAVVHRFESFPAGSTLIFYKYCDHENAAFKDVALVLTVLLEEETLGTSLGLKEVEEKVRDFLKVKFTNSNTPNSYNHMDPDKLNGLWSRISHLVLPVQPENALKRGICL

[10] = molecular target: Alpha-bungarotoxin (Bungarus multicinctus) (UniProt P60615); assay: compounds binding labelled alpha-BTX control protein – biochemical, small-molecule microarray, Alexa647 label, 635/667 nm fluorescence, artefact control for SMM control protein annotation, profiling panel (AID 1117); conditions: alpha-BTX-A647 binding fluorescence, higher = more signal
Chain of Alpha-bungarotoxin (Bungarus multicinctus) (P60615 whole entry, looked up): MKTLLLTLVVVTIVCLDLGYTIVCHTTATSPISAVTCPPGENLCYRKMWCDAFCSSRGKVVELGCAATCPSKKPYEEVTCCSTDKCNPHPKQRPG

Row | Compound | composite z-score [1] | z-score [2] | composite z-score [3] | composite z-score [4] | composite z-score [5] | composite z-score [6] | composite z-score [7] | composite z-score [8] | composite z-score [9] | composite z-score [10]
1 | C[C@@H](c1ccccc1)N1C(=O)[C@H]2[C@H]3[C@H](O)[C@H](O)CC(=O)[C@@H]3CC[C@H]2C1=O | 0.189 | 0.265 | 0.574 | 0.377 | -0.241 | -0.119 | 0.163 | -0.387 | 0.49 | -0.0104
2 | C=CCN(C(=O)C(c1cccs1)N(C(=O)/C=C\C(=O)O)C(C)(C)CO)c1ccc(OC)cc1 (stereo not given) | -0.759 and -0.652 | 0.0435 and 2.82 | -1.77 and -2.47 | 0.459 and -0.933 | 0.891 and 0.235 | -0.0455 and -0.166 | -0.138 and -0.0626 | 0.162 and 0.292 | 0.588 and 1.06 | -2.1 and -1.16
3 | CC(CO)N1C(=O)[C@@H]2C3C(=O)OCCC=C[C@H]3OC23C=CCN(CCN2CCOCC2)C(=O)[C@@H]13 (stereo not given in full) | -1.05 and 0.497 | -0.38 and -0.851 | -0.346 and 0.398 | -0.0612 and -0.561 | -0.75 and -1.03 | -0.0981 and -0.13 | 0.0278 and 0.214 | 0.199 and -0.0161 | -0.71 and 1.48 | -0.106 and -0.0808
4 | C=C(C)C(=O)OC[C@@H]1CN2[C@@H](CC[C@@H](C)[C@@H]2c2ccc(Br)cc2)C(=O)O1 | 0.854 | 0.867 | 0.891 | -0.265 | -0.157 | -0.109 | 0.0684 | -0.259 | 0.183 | 0.548
5 | COC(=O)C1=C(C)N(Cc2ccccc2)[C@]23O[C@](C(=O)OC)(C(=O)N2[C@@H]1c1ccccc1)[C@H]1CCCC(=O)[C@H]13 | -0.525 and 0.155 | -3.35 and -1.15 | 0.877 and 0.588 | -0.127 and -0.222 | 0.0491 and -0.499 | -0.0792 and -0.0462 | -0.0146 and -0.0553 | -0.275 and -0.367 | 0.206 and 0.139 | 0.787 and 0.0026
6 | COC(=O)c1c2oc(c1C(=O)OC)C(=O)N[C@@H](Cc1ccccc1)Cn1cc(nn1)C1(CCCCC1)NC(=O)N[C@H](CO)CC2 | 0.773 and 0.664 | -0.16 and -0.583 | 0.564 and 0.328 | 0.0754 and -0.157 | 0.0102 and -0.607 | -0.0403 and -0.0924 | 0.0684 and -0.0904 | -0.0604 and 0.149 | 2.36 and 0.399 | 1.53 and 0.281
7 | C=C[C@@H](OC)[C@H](O)c1ccc(OC)c(O)c1 | -0.306 and -0.0635 | 0.552 and -0.127 | 0.861 and -0.46 | -1.19 and -1.42 | -0.799 and -0.187 | -0.293 and -0.208 | -0.289 and -0.138 | -0.321 and -0.347 | 0.0742 and 0.111 | -0.397 and 0.989
8 | C=CCN(CCCCC)C(=O)C1N(CCOCCO)C(=O)C2C(C(=O)O)C3C=CC21O3 (stereo not given) | -1.53 and -0.495 | -0.586 and 0.715 | -2.78 and -1.83 | -0.368 and -0.355 | 1.01 and 1.07 | -0.276 and -0.328 | 0.0048 and -0.124 | -0.149 and -0.201 | -1.04 and 1.94 | -1.16 and -3.11
9 | C=CCN(C(=O)C(c1cccs1)N(CCOCCO)C(=O)/C=C\C(=O)O)c1ccc(OC)cc1 (stereo not given) | -2.11 and -1.15 | 1.49 and 0.42 | 0.0612 and -1.47 | -0.328 and -1.13 | -0.0309 and 0.36 | -0.214 and -0.232 | -0.291 and -0.138 | -0.636 and 0.146 | -0.618 and -0.178 | -0.744 and -2.86
10 | C=CCN1C(=O)[C@]2(O[C@H](CCn3cc(CCO)nn3)[C@@H]([Si](C)(C)c3ccc(OC)cc3)[C@@H]2C)c2cc(N3C(=O)c4cccc5cccc3c45)ccc21 | 1.33 and 0.725 | -5.11 and -5.13 | 0.238 and -0.0491 | 0.345 and 0.772 | -0.0218 and 0.227 | -0.0203 and 0.0079 | 0.0048 and 0.14 | -0.136 and -0.0115 | 1.11 and 0.749 | 0.334 and 0.366
11 | Cc1ccc(S(=O)(=O)N[C@@H]2COC(=O)CC=C[C@@H](C)[C@@H]3C=C[C@H](O)[C@@H](COC(=O)CC=C[C@H]2C)O3)cc1 | -0.813 and -0.0304 | -0.606 and -1.32 | 1.21 and 0.343 | -0.657 and -0.267 | -1.1 and -0.778 | -0.172 and -0.0044 | -0.0977 and -0.0035 | -0.0965 and -0.116 | 0.11 and 0.433 | -0.268 and 0.391
12 | CC(C)[Si]1(C(C)C)OCc2cc(C3CC3)nc(CCc3ccccc3)c21 | -0.789 and 0.192 | -0.745 and -0.958 | 0.045 and 0.273 | 0.154 and -0.425 | -0.253 and -0.002 | -0.15 and -0.0512 | -0.181 and -0.221 | 0.0732 and -0.0554 | -0.527 and 0.362 | 0.0536 and -0.448
13 | CCOC(=O)C[C@H]1[C@H](OC(=O)c2ccccc2-c2ccccc2)[C@@H](NC(=O)c2ccccc2)c2cc(OCCCO)ccc2N1C(=O)c1ccc2ccccc2n1 | 0.288 and 1.08 | -1.19 and -0.583 | 0.668 and 0.619 | -0.118 and 1.47 | -0.148 and 0.227 | 0.0324 and -0.108 | -0.2 and 0.0078 | -0.122 and 0.386 | 0.491 and 0.364 | 0.328 and 0.833
14 | CC(C)=NO[C@@H](C)c1cc(-c2c(C)cc(C)cc2C)no1 | -0.379 | -0.527 | 0.192 | -0.35 | -0.264 | -0.152 | 0.0899 | -0.242 | 0.1 | 0.282
15 | C[N+](C)(C)CCCCNC(=O)[C@@H]1C[C@@H]2C(=O)N[C@@H](CCCC[N+](C)(C)C)C(=O)N2[C@@H]1c1cccc(OCCO)c1 | 0.845 and 0.331 | -0.552 and -0.848 | 1.59 and 1.49 | -1.47 and -1.67 | -2.01 and -0.543 | -0.0758 and 0.048 | 0.23 and -0.0232 | -0.12 and 0.0139 | 2.23 and 1.62 | -0.257 and 1.62
16 | C=CCN(CCCCC)C(=O)C(c1cccs1)N(C(=O)/C=C\C(=O)O)c1c(Cl)cccc1CO (stereo not given) | -0.961 and -1.88 | -0.651 and -0.698 | -3.1 and -0.775 | -0.332 and -1.06 | 0.782 and -0.54 | -0.228 and -0.348 | -0.138 and -0.291 | 0.509 and -0.369 | 2.83 and -1.08 | -2.56 and -0.725
17 | C[C@@H]1CC[C@H]2C(=O)N3[C@@H](CC[C@@H](C)[C@@H]3c3ccc(-c4ccco4)cc3)C(=O)N2[C@H]1c1ccc(-c2ccco2)cc1 | -0.496 and 0.292 | -0.207 and -0.734 | 0.714 and 1.31 | 1.07 and -0.328 | -0.355 and -1.5 | -0.113 and 0.0579 | 0.166 and -0.0626 | 0.274 and 0.223 | 1.07 and 0.704 | 1.92 and 3.43

From PubChem BioAssay
